PubChem BioAssay (NCI)
This is part of a sample that, as a whole, favours compounds with a hit. Of some 83,000 tested, about 20% had one in any assay.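 Cell lines were cultured in 96-well plates, exposed to a single compound concentration, and assessed for percent growth 48 hours later.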 Unmarked numbers belong to inactive results. Activity calls are given as the source filed them. The calls were made as follows: active = growth percent below 10; inactive = the rest.

Test system: HCT-15 colon
Experiment: NCI-60 one-dose screen, 48 h (100 = growth as untreated, 0 = no growth, -100 = all killed)
Conditions: 10 µM unless noted

SMILES | growth [%]
O=C1COCCN1c1ccc(NCc2cn(Cc3ccc(F)cc3)c3ccccc23)cc1 | 61.9
CC(=O)Nc1ccc2nc3ccc(NC(C)=O)cc3[n+](-c3ccccc3)c2c1 | 104
CCCCNC(=O)NS(=O)(=O)Cc1ccccc1 | 109

Test system: HT29 colon
Experiment: as above
Conditions: 10 µM unless noted

SMILES | growth
NC1=NC(=O)NC1(c1ccccc1)c1ccccc1 | 111%
N#C/C(C(=O)c1ccccc1)=C1/C(=O)Nc2ccccc21 | 102%
CN(Cc1cccc(C(F)(F)F)c1)C(=O)[C@@H](CC(=O)N1CCC(N2CCCCC2)CC1)N1C(=O)[C@@H](N2C(=O)OC[C@@H]2c2ccccc2)[C@H]1/C=C/c1ccccc1 | 86.6%
CCOc1ccc(S(=O)(=O)Nc2ccc3c(c2)N(S(=O)(=O)CC)CCC3)cc1 | 72.7%
CCOC(=O)C(=Cc1ccccc1[N+](=O)[O-])C(=O)OCC | 11.4%
COc1cc(/C=C/C(=O)/C=C/c2ccc(-n3ccnc3C)cc2)ccc1O | -42.9% (active)
CCOC(=O)CC(c1ccccc1)C(C#N)c1ccccc1 (stereo unspecified) | 103%
Cc1ccc(C2=C/C(=C/c3ccc(Br)cc3)C(=O)N2CCc2ccc(S(N)(=O)=O)cc2)cc1 | 106%
Cc1ccc(NC(=O)N[C@@H](Cc2cc(F)cc(F)c2)C(=O)N[C@@H]2C(=O)N3CCC[C@H]3C(=O)N3CCCC[C@H]3C(=O)N[C@@H](C)C(=O)N3C[C@H](C)C[C@H]3C(=O)O[C@H]2C)cc1 | 30.3%
C=C(C)[C@@H]1CC[C@]2(C)[C@H](CC[C@@H]3[C@@H]([C@@](C)(O)CCC=C(C)C)CC[C@]32C)[C@@]1(C)CCC(=O)O | 2.65% [100 µM] (active)
C=CCCCCCCCCC(=O)OC(C)C | 98.6%
O=C1Nc2ccccc2/C1=C/C(=O)c1ccc(N2CCCCC2)cc1 | 32.8%
O=C(N=c1n(-c2ccccc2)nc2n1CCN2C1=NCCN1C(=O)c1ccc(Cl)cc1)c1ccc(Cl)cc1 | 59.7%
CC1=CC[C@@H]2C(C)(C)[C@@H](O)CC[C@@]2(C)[C@@H]1COc1ccc2ccc(=O)oc2c1 | 70.5%
CSc1nc2sc3cc(Cl)c(Cl)cc3n2c(=N)c1C#N | 94.6%
COc1ccc(C(=O)CCC(=O)O)cc1 | 49.8%
O=C(CCNCc1ccccc1)c1ccccc1 | 106%
NC(=O)CC1C=CCC1 (stereo unspecified) | 96.3%
CCNc1cc2c(cc1Br)-c1ccccc1C2=O | 97.4%

SMILES | growth
O=C(O)c1cn(C2CC2)c2cc(N3CCN(Cc4c(O)ccc5ccccc45)CC3)c(F)cc2c1=O | -46.7% (active)
CCOC(=O)COc1ccc2c(c1)O/C(=C\c1ccc(O)cc1)C2=O | 108%
Nc1cc(NN=C(c2ccc(O)cc2)c2ccc(O)cc2)c([N+](=O)[O-])cc1[N+](=O)[O-] | 98.4%
CCCCCCNC(=O)Nc1ncnc2c1ncn2-c1ccccc1 | 99.4%
C[C@]12CCc3c(ccc4cc(O)ccc34)[C@@H]1CC[C@H]2O | 104%
Nc1nc(Nc2ccccc2)c2ncn(Cc3ccc4c(c3)OCO4)c2n1 | 20.6%
COc1ccc(OC)c(NC=O)c1 | 99.4%
Fc1cc2[nH]ncc2c2c3c(c(-c4cn[nH]c4)nc12)CCCC3 | 11%
CCN(CC)CCCCCCNc1cccc2cc(Br)cnc12 | 16.9%
O=C(CSc1nc2ccc([N+](=O)[O-])cc2[nH]1)Nc1cccc(Cl)c1 | 21.1%
CCN(CC)CCCOc1ccc2c(c1)O/C(=C\c1cccc(OC)c1)C2=O | 50.2%
CC1(C)C(=O)/C(=C\c2ccco2)C[C@]2(C)[C@H]3CC=C4[C@@H]5C[C@](C)(C(=O)O)CC[C@]5(C)CC[C@@]4(C)[C@]3(C)CC[C@@H]12 | -50.8% [100 µM] (active)
C=C(C)[C@@H]1CC[C@]2(C(=O)NCCCCCCN(CCCN)CCCN)CC[C@]3(C)[C@H](CC[C@@H]4[C@@]5(C)CC[C@H](OCCCN)C(C)(C)[C@@H]5CC[C@]43C)[C@@H]12 | 4.21% [100 µM] (active)
C=C(C)[C@@H]1CC[C@]2(COC(=O)c3ccccc3C(=O)O)CC[C@]3(C)[C@H](CC[C@@H]4[C@@]5(C)CC[C@H](OC(=O)c6ccccc6C(=O)O)C(C)(C)[C@@H]5CC[C@]43C)[C@@H]12 | 64.3% [100 µM]
COc1ccc2c(c1)c(-c1noc(-c3cn(C)c4ncc(F)cc34)n1)cn2C | 78.2%
c1ccc(-c2nnc(-c3c[nH]c4ncccc34)s2)cc1 | 106%
O=C1COCCN1c1ccc(NCc2cn(Cc3ccc(F)cc3)c3ccccc23)cc1 | 34.8%
CC(=O)Nc1ccc2nc3ccc(NC(C)=O)cc3[n+](-c3ccccc3)c2c1 | 115%
CCCCNC(=O)NS(=O)(=O)Cc1ccccc1 | 114%
